Our source for the growth inhibition values is PubChem BioAssay (NCI).

Assay [1] is described as follows: NCI Yeast Anticancer Drug Screen. Data for the rad50 strain (AID 155).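 Also: 0% = growth of vehicle-only cultures of the same strain.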 As to conditions: S. cerevisiae rad50 strain growth inhibition, stronger effect = higher value. Put shortly: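 Genetically altered yeast (DNA repair pathway); compound treatment; growth inhibition vs vehicle ctrl.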
Assay [2] can be described thus: NCI Yeast Anticancer Drug Screen. Data for the mec2-1 strain (AID 157). The note with it: S. cerevisiae mec2-1 strain, stronger effect = higher value. Put shortly: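 Growth inhibition is read against vehicle-treated controls after compound exposure of the mec2-1 yeast strain, which is defective in DNA damage repair or cell cycle control.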
A short description of assay [3]: NCI Yeast Anticancer Drug Screen. Data for the sgs1 mgt1 strain (AID 161).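 Also: 0% = growth of cultures given vehicle only.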 As to conditions: S. cerevisiae sgs1 mgt1 strain, stronger effect = higher value. Put shortly:
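Percent growth inhibition was derived by comparing compound-exposed mutant yeast with vehicle-exposed cultures. The strain carries alterations in DNA damage repair.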

Assay [4] in a line: NCI Yeast Anticancer Drug Screen. Data for the cln2 rad14 strain (AID 165).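 Also: 0% = growth equal to vehicle treated cultures.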 As to conditions: S. cerevisiae cln2 rad14 strain, stronger effect = higher value. The method, boiled down: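 Growth inhibition, relative to vehicle-treated controls, is the read-out. The test organism is a yeast strain with defined genetic alterations, cln2 rad14.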
Assay [5] can be described thus: NCI Yeast Anticancer Drug Screen. Data for the bub3 strain (AID 167). As to conditions: S. cerevisiae bub3 mutant strain, stronger effect = higher value. The method, boiled down: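 Yeast carrying a defined mutation is treated with each compound, and growth is compared with that of vehicle-exposed cells to give inhibition.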
A short description of assay [6]: NCI Yeast Anticancer Drug Screen. Data for the mlh1 rad18 strain (AID 175). As to conditions: S. cerevisiae mlh1 rad18 strain growth inhibition, stronger effect = higher value. Put shortly: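 Cells of a genetically altered yeast strain, deficient in DNA damage repair, were treated with compound. Their growth was then compared with that of vehicle-treated cultures to give inhibition.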

The mark [7] stands for this setting: at 5.0 µM (retest, dose inferred, filed as 0.5).
Setting [8] is: at 50.0 µM (retest, dose inferred, filed as 5.0).

SMILES strings stand for the structures. Compounds without any hit were thinned out: in the full panel of roughly 79,000, 15% have a hit. Unmarked numbers belong to inactive results. The source made the active and inactive calls. Rule as the data show it: active = growth inhibition above about 70%; inactive = the rest.

`COC(=O)C(=O)CC(=O)c1cccc(Cl)c1`: the growth inhibition in assay [1] (setting [7]) was 16%; in assay [1] (setting [8]), 99% (active); in assay [1] (at 50.0 µM), 74.5% (active); in assay [2] (setting [7]), 18%; in assay [2] (setting [8]), 100% (active); in assay [2] (at 50.0 µM), 77% (active). Moreover, the growth inhibition in assay [3] (setting [7]) was 18%; in assay [3] (setting [8]) it was 99% (active); in assay [3] (at 50.0 µM), 64.2%; in assay [4] (setting [7]), 6%; in assay [4] (setting [8]) it was 99% (active); in assay [4] (at 50.0 µM), 21.8%. Also, the growth inhibition in assay [5] (setting [7]) is 13%; in assay [5] (setting [8]), 99% (active); in assay [5] (at 50.0 µM), 82.7% (active); in assay [6] (setting [7]) it was 12%; in assay [6] (setting [8]), 99% (active); in assay [6] (at 50.0 µM) it was 74.7% (active).

For `O=C1c2sccc2-c2cccc3cccc1c23` (tested in a mixture with another compound), the growth inhibition in assay [1] (setting [7]) was 87% (active); in assay [1] (setting [8]), 98% (active); in assay [1] (at 50.0 µM), 97.2% (active); in assay [2] (setting [7]) it was 63%; in assay [2] (setting [8]), 99% (active); in assay [2] (at 50.0 µM), 98% (active). Also, the growth inhibition in assay [3] (setting [7]) is 59%; in assay [3] (setting [8]), 99% (active); in assay [3] (at 50.0 µM) it was 96.2% (active); in assay [4] (setting [7]) it was 20%; in assay [4] (setting [8]), 96% (active); in assay [4] (at 50.0 µM) it was 82.5% (active). Besides, the growth inhibition is 29% in assay [5] (setting [7]); 98% (active) in assay [5] (setting [8]); 83.2% (active) in assay [5] (at 50.0 µM); 86% (active) in assay [6] (setting [7]); 98% (active) in assay [6] (setting [8]); 95% (active) in assay [6] (at 50.0 µM).

For `O=C1C(=O)C2CC3(CC1N2Cc1ccccc1)OCCO3`, the growth inhibition is 11% in assay [1] (setting [7]); 95% (active) in assay [1] (setting [8]); 98% (active) in assay [1] (at 50.0 µM); -28% in assay [2] (setting [7]); 79% (active) in assay [2] (setting [8]); 96.5% (active) in assay [2] (at 50.0 µM). Also, the growth inhibition in assay [3] (setting [7]) is 36%; in assay [3] (setting [8]), 93% (active); in assay [3] (at 50.0 µM), 96.9% (active); in assay [4] (setting [7]), 5%; in assay [4] (setting [8]), 43%; in assay [4] (at 50.0 µM), 95.2% (active). Besides, the growth inhibition in assay [5] (setting [7]) was -10%; in assay [5] (setting [8]) it was 78% (active); in assay [5] (at 50.0 µM), 86.5% (active); in assay [6] (setting [7]), 34%; in assay [6] (setting [8]), 94% (active); in assay [6] (at 50.0 µM), 95.5% (active).

Take `N#CCc1nc(Cl)cc(Cl)n1`: the growth inhibition in assay [1] (setting [7]) was 2%; in assay [1] (setting [8]) it was 29%; in assay [1] (at 50.0 µM) it was 31.9%; in assay [2] (setting [7]), 12%; in assay [2] (setting [8]) it was 59%; in assay [2] (at 50.0 µM), 81.6% (active). The growth inhibition was 2% in assay [3] (setting [7]); 24% in assay [3] (setting [8]); 19.8% in assay [3] (at 50.0 µM); 4% in assay [4] (setting [7]); 12% in assay [4] (setting [8]); 9.7% in assay [4] (at 50.0 µM). Moreover, the growth inhibition in assay [5] (setting [7]) is -4%; in assay [5] (setting [8]), 2%; in assay [5] (at 50.0 µM) it was 5.05%; in assay [6] (setting [7]) it was 3%; in assay [6] (setting [8]), 27%; in assay [6] (at 50.0 µM) it was 15.9%.

As for `CC(C)C(=O)/C=C/c1ccc(Cl)cc1Cl`, the growth inhibition in assay [1] (setting [7]) is -8%; in assay [1] (setting [8]) it was 46%; in assay [1] (at 50.0 µM), 69.8%; in assay [2] (setting [7]), -10%; in assay [2] (setting [8]), 48%; in assay [2] (at 50.0 µM), 71.8% (active). Besides, the growth inhibition is -16% in assay [3] (setting [7]); 31% in assay [3] (setting [8]); 69.6% in assay [3] (at 50.0 µM); 12% in assay [4] (setting [7]); 36% in assay [4] (setting [8]); 52.5% in assay [4] (at 50.0 µM). Moreover, the growth inhibition in assay [5] (setting [7]) was -32%; in assay [5] (setting [8]), 54%; in assay [5] (at 50.0 µM), 69.4%; in assay [6] (setting [7]), -5%; in assay [6] (setting [8]), 48%; in assay [6] (at 50.0 µM) it was 40.3%.

For `ClC1=C(Cl)C(Cl)=C(Cl)C1`, the growth inhibition was 6% in assay [1] (setting [7]); 93% (active) in assay [1] (setting [8]); 88.2% (active) in assay [1] (at 50.0 µM); 7% in assay [2] (setting [7]); 97% (active) in assay [2] (setting [8]); 51.4% in assay [2] (at 50.0 µM). The growth inhibition in assay [3] (setting [7]) is 10%; in assay [3] (setting [8]), 93% (active); in assay [3] (at 50.0 µM), 48.5%; in assay [4] (setting [7]) it was 5%; in assay [4] (setting [8]), 85% (active); in assay [4] (at 50.0 µM), 3.55%. The growth inhibition in assay [5] (setting [7]) is 4%; in assay [5] (setting [8]), 96% (active); in assay [5] (at 50.0 µM), 79.9% (active); in assay [6] (setting [7]), 0%; in assay [6] (setting [8]), 96% (active); in assay [6] (at 50.0 µM) it was 91.5% (active).

Turning to `Cc1ccc(-c2c(N)[n+]([O-])c3ccccc3[n+]2[O-])cc1`, the growth inhibition in assay [1] (setting [7]) is 34%; in assay [1] (setting [8]) it was 95% (active); in assay [1] (at 50.0 µM) it was 99.3% (active); in assay [2] (setting [7]), 32%; in assay [2] (setting [8]), 99% (active); in assay [2] (at 50.0 µM), 99.3% (active). Also, the growth inhibition in assay [3] (setting [7]) is 47%; in assay [3] (setting [8]) it was 100% (active); in assay [3] (at 50.0 µM) it was 99.2% (active); in assay [4] (setting [7]) it was 46%; in assay [4] (setting [8]) it was 98% (active); in assay [4] (at 50.0 µM), 98.3% (active). The growth inhibition was 54% in assay [5] (setting [7]); 99% (active) in assay [5] (setting [8]); 99.2% (active) in assay [5] (at 50.0 µM); 81% (active) in assay [6] (setting [7]); 99% (active) in assay [6] (setting [8]); 99% (active) in assay [6] (at 50.0 µM).

As to `O=C1C(=O)N(c2ccccc2)N=C1N=Nc1ccccc1`, the growth inhibition is 4% in assay [1] (setting [7]); 33% in assay [1] (setting [8]); 90.4% (active) in assay [1] (at 50.0 µM); 8% in assay [2] (setting [7]); 80% (active) in assay [2] (setting [8]); 86.7% (active) in assay [2] (at 50.0 µM). Moreover, the growth inhibition was 14% in assay [3] (setting [7]); 63% in assay [3] (setting [8]); 96.2% (active) in assay [3] (at 50.0 µM); 2% in assay [4] (setting [7]); 43% in assay [4] (setting [8]); 41.8% in assay [4] (at 50.0 µM). The growth inhibition was 14% in assay [5] (setting [7]); 73% (active) in assay [5] (setting [8]); 69% in assay [5] (at 50.0 µM); 14% in assay [6] (setting [7]); 77% (active) in assay [6] (setting [8]); 56% in assay [6] (at 50.0 µM).

Consider `CC1(C)C=CC2=C(O1)C(=O)c1ccccc1C2=O`, for which the growth inhibition in assay [1] (setting [7]) is 9%; in assay [1] (setting [8]), 76% (active); in assay [1] (at 50.0 µM) it was 39.6%; in assay [2] (setting [7]), 8%; in assay [2] (setting [8]) it was 77% (active); in assay [2] (at 50.0 µM), -0.85%. The growth inhibition in assay [3] (setting [7]) was 18%; in assay [3] (setting [8]) it was 88% (active); in assay [3] (at 50.0 µM) it was 73.2% (active); in assay [4] (setting [7]), -7%; in assay [4] (setting [8]) it was 12%; in assay [4] (at 50.0 µM), 6.9%. For the same compound, the growth inhibition in assay [5] (setting [7]) was 67%; in assay [5] (setting [8]), 95% (active); in assay [5] (at 50.0 µM) it was 48.4%; in assay [6] (setting [7]) it was 16%; in assay [6] (setting [8]) it was 89% (active); in assay [6] (at 50.0 µM) it was 44.5%.
